Pf apPOL block = Pf-apPOL inhibitors, biochemical, fluorescence. AID 1794808, 2022. Recombinant Pf-apPOL, molecular beacon fluorescence, 1.5 h. hit rate 0.25% among 210,000. inhibition, % at 10 µM. Plasmodium falciparum apicoplast DNA polymerase (apPOL)
mHTT-CaM PPI inh = mutant huntingtin-calmodulin interaction inhibitors – biochemical, AlphaScreen, primary screen | AID 1671202, 2021 | P42858 | AlphaScreen His-mHTT/GST-CaM binding, luminescence | inhibition, % at 15 µM | hit rate 3.6% among 190,000
Target sequence (P42858 whole entry, looked up, change not shown): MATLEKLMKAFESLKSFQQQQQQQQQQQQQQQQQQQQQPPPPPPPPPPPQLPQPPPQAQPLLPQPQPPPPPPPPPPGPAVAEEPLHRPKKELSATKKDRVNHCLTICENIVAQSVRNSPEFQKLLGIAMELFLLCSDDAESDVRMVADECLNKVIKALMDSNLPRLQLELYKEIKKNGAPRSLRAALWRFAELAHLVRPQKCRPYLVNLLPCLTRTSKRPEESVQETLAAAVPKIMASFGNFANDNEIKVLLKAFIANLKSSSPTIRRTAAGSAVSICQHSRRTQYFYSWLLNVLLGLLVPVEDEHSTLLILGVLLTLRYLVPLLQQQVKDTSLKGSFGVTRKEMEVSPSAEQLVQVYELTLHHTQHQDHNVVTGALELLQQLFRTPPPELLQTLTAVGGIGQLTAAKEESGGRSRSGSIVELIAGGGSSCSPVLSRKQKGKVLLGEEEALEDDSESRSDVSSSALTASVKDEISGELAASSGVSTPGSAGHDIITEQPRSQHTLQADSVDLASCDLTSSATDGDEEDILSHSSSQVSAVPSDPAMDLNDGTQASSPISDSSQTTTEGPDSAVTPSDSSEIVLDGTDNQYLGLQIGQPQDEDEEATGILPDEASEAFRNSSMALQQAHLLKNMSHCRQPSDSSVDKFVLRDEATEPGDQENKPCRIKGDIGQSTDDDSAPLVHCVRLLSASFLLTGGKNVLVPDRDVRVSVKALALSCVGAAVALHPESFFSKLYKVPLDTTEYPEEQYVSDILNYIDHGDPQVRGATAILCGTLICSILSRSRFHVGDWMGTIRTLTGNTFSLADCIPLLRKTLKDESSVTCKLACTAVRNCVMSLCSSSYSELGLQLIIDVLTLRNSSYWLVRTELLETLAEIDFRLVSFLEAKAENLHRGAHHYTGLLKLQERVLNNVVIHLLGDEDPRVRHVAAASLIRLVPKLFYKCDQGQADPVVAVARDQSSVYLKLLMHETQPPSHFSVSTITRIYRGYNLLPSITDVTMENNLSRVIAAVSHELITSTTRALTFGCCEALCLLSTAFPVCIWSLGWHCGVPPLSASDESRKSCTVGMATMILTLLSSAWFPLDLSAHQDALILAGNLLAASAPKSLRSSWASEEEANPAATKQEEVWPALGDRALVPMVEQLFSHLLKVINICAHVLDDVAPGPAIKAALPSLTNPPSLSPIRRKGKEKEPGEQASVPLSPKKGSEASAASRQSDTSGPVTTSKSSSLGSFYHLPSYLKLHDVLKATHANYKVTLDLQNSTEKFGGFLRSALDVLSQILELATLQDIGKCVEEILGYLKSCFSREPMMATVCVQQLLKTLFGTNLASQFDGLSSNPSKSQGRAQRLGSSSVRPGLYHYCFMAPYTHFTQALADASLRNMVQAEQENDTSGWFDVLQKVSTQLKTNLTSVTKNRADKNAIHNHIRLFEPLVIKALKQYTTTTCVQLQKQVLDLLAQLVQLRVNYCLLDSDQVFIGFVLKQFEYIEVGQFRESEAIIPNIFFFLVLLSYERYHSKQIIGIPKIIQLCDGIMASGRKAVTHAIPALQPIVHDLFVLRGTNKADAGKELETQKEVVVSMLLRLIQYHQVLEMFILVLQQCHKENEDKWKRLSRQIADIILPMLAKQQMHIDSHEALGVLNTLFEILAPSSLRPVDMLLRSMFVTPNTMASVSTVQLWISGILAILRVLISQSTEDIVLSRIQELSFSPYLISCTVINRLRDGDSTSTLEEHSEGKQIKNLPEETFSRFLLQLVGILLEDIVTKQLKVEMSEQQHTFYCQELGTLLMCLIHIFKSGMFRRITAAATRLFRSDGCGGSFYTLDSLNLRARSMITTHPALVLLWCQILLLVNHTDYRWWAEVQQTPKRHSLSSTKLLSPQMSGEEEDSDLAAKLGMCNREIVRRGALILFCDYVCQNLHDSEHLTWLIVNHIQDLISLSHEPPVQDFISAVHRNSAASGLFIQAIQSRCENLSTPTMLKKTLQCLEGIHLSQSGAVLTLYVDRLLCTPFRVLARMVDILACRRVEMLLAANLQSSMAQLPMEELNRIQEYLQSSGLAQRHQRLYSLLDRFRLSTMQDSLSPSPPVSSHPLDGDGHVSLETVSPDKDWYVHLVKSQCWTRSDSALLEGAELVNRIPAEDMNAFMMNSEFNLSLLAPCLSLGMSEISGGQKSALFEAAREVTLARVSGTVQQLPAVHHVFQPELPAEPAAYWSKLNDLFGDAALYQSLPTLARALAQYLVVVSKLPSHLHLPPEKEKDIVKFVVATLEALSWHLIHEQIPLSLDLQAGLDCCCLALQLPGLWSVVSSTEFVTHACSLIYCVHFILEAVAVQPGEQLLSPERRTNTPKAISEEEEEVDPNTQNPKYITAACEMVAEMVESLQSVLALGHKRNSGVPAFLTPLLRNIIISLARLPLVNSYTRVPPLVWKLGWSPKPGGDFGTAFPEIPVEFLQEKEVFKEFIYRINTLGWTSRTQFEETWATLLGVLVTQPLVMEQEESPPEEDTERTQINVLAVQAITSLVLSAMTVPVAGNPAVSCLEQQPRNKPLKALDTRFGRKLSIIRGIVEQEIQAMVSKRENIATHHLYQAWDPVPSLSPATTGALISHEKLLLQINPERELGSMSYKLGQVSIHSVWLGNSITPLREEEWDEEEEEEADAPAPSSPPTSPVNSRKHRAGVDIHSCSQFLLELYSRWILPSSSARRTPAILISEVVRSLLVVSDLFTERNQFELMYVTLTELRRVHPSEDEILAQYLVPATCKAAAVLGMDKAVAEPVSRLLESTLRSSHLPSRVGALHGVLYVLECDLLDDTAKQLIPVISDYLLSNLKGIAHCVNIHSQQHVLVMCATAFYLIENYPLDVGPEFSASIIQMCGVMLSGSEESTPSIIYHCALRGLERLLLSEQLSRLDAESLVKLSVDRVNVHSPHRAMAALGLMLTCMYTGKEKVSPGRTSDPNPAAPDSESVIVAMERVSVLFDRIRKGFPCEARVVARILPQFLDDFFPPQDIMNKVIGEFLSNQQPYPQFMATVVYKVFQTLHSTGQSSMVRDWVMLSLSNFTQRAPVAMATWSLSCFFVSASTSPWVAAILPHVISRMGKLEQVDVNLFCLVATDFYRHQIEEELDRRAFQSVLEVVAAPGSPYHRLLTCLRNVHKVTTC
Each line names hits and unclear results; the compound was inactive in the other large screens; ! = not active in a repeat. This is a sample that favours compounds with a hit; in the whole collection about 3.5% have one here. No stated cut-off is given here; in the data, active means inhibition above about 50%; inactive means the rest.

Cc1sc(-c2ccn[nH]2)cc1NC(=O)CCc1ccccc1	none
CN1c2ccccc2C(=O)NC12CCN(C(=O)NCCc1ccccc1)CC2	none
CCOC(=O)N1CCN(C(=O)c2csc(NC(=O)c3ccccc3)n2)CC1	none
CSc1cccc(C(=O)Nc2nc(-c3ccc(C#N)cc3)cs2)c1	none
CCCn1cc(CNC(=O)C2CCc3sc(C(=O)N4CCOCC4)cc3C2)c(C)n1 (configuration not stated)	none
CCOc1ccc(/C=C2\Sc3ccccc3C2=O)cc1	none
c1ccc2c3c([nH]c2c1)-c1nonc1CC3	Pf apPOL block 92.9!
O=C(c1cc(C2CC2)[nH]n1)N1CCCC2(C1)Nc1ccccc1NC2=NC1CCCC1 (configuration not stated)	none
O=C(c1cccs1)N1CCC(n2c(-c3cccs3)nc3cccnc32)C1 (configuration not stated)	none
O=C(N(CC1=CCS(=O)(=O)C1)c1ccccc1)C12CC3CC(CC(C3)C1)C2	none
Cc1ccc(C)c(NC(=O)Cc2nc(-c3ccccc3)n[nH]2)c1	none
Cc1ccc(-n2cnc3cc(C(=O)NCc4ccco4)ccc32)cc1Cl	mHTT-CaM PPI inh 79
CCOc1ccc(-n2c(=O)c3sccc3n(CC(=O)Nc3ccc(CC)cc3)c2=O)cc1	none
CCCn1c(N2CCCC(C(=O)NC3CC3)C2)nc2ccccc21 (configuration not stated)	none
Cc1ccc(CN2C(=O)NC3(CCN(C(=O)COc4ccc(F)cc4)CC3)C2=O)cc1	none
Cc1ccc(CN2CCc3nc(N4CCC(C)CC4)ncc3C2)cc1	none
CC(=O)N1CCC2(CC1)N=C(c1ccccc1O)CC(c1ccc(F)c(Cl)c1)N2 (configuration not stated)	mHTT-CaM PPI inh 69
CC(C)NC(=O)c1csc(Nc2ccccc2)n1	none
O=C1C(=Cc2cccc([N+](=O)[O-])c2)Oc2cc(OC(=O)C3CC3)ccc21	none
CN(C)c1ncncc1N1CCC(C(=O)N2CCN(C3CCCCC3)CC2)CC1	none
COc1ccccc1NC(=O)C1CCCN(C(=O)c2cc(C)cc(C)c2)C1 (configuration not stated)	none
CCCN(CC1CC1)c1cc2c(c3c1ccn3C)C1CCC2C1 (configuration not stated)	mHTT-CaM PPI inh 74
Cn1c(N)c(NC(=O)c2ccco2)c(=O)[nH]c1=O	none
COc1cc(C2=NOC(C(=O)Nc3ccc4c(c3)OCO4)C2)cc(OC)c1OC (configuration not stated)	mHTT-CaM PPI inh 60
CCNc1cc(N2CCCC(CCC(=O)Nc3ccc(OC)cc3OC)C2)ncn1 (configuration not stated)	none
O=C(CSc1nnc(-c2ccccc2)o1)c1ccc(Cl)c(Cl)c1	none
O=[N+]([O-])c1ccc(C2Nc3ccc(Cl)cc3C(c3ccccc3)O2)cc1 (configuration not stated)	mHTT-CaM PPI inh 82
O=C1C(=Cc2ccncc2)Oc2c1ccc(O)c2CN1CCCCCC1	none
O=c1[nH]c2ccccc2nc1CN1CCN(c2cccc(Cl)c2)CC1	none
Brc1ccc(-c2csc(Nc3ccc4c(c3)OCO4)n2)cc1	mHTT-CaM PPI inh 61.0
COc1cc(C2CC(=O)Nc3n[nH]c(-c4ccccc4)c32)cc(OC)c1OC (configuration not stated)	mHTT-CaM PPI inh 100
Cc1nc2ncccn2c1-c1csc(Nc2cccc([N+](=O)[O-])c2)n1	none
O=[N+]([O-])c1ccccc1CNc1ccc2cn[nH]c2c1	mHTT-CaM PPI inh 59
O=C(Nc1ccc(Br)cc1F)N1CC2CCCN2c2ccccc21 (configuration not stated)	none
O=C(CCSc1ccccc1)N1CC(c2nc(-c3cccc(Cl)c3)no2)C1	mHTT-CaM PPI inh 67
CC(=O)N1CC(C(=O)NCCc2ccccn2)CCC1c1ccc(F)c(C)c1 (configuration not stated)	none
Cc1ccc([N+](=O)[O-])cc1NC(=O)COc1ccc2c(c1)CCCC2	none
COc1ccc(-c2ccc([C@H]3[C@@H]4C=CCC[C@@]4(C)C(=O)N3Cc3ccccc3)c(F)c2)cc1OC	none
Cn1nc(C(=O)NCc2ccccc2)c2c1CCN(C(=O)Cc1ccccc1)C2	none
O=C(CSc1nc2c(c(=O)n1-c1ccccc1)SCC2)Nc1cccc(C(F)(F)F)c1	none
CCC(=O)NC(c1ccccc1Cl)c1ccc2cccnc2c1O (configuration not stated)	mHTT-CaM PPI inh 100
COCCNC(=O)C1CCN(c2cc(C)c3cc(NC(C)=O)ccc3n2)CC1	none
CN(CC(=O)NCc1cccs1)c1nc2ccccc2s1	none
O=c1c2c(ncn2CC2CC2)n(-c2ccccc2)c(=O)n1Cc1ccccc1	none
COc1ccc(/C=C2/C(=O)N(c3ccc(Cl)c(Cl)c3)N=C2C)cc1OC	none
Cc1ccc(NC(=O)Cc2ccccc2)c(C)c1	none
CN1CC=C2C(C#N)=C(N)C(C#N)(C#N)C(c3ccccc3)C2C1 (configuration not stated)	none
O=C1C(=Cc2ccccc2)CCCC1CN1CCOCC1 (configuration not stated)	none (no result: mHTT-CaM PPI inh)
O=C(c1ccc(Cl)c(Cl)c1)N1CCN(c2ccc([N+](=O)[O-])c3cccnc23)CC1	none
Cc1cccc(CNC(=O)c2cc(NC(=O)C(C)C)cc3nc(C)ccc23)c1	none
COc1ccc(OCc2noc(CNC(=O)Cc3c[nH]c4ccccc34)n2)cc1	none
COCCn1c(C2CCN(C(=O)Nc3ccc(Cl)cc3C)C2)nc2ccncc21 (configuration not stated)	none
O=C1/C(=C/c2c(Cl)ccc([N+](=O)[O-])c2Cl)Sc2ccccc21	mHTT-CaM PPI inh 67
COc1ccc(C)cc1NC(=O)N1CCC(c2cc(N)on2)CC1	none
CC1C(=O)C(C)C(c2ccc(N(C)C)cc2)NC1c1ccc(N(C)C)cc1 (configuration not stated)	mHTT-CaM PPI inh 77.0
Cc1noc(-c2cccs2)c1C(=O)N1CCC(Cc2ccccc2)CC1	mHTT-CaM PPI inh 71
CN(C)c1ccc(C2C(C#N)=C(N)N(c3ccc(Br)cc3)C3=C2C(=O)CCC3)cc1 (configuration not stated)	mHTT-CaM PPI inh 100.0
CC(=O)NC1CCN(c2ccccc2C(=O)N2CCCCC2C)CC1 (configuration not stated)	none
COc1ccc(C2C3CCCC=C3C(C#N)=C(N)C2(C#N)C#N)cc1 (configuration not stated)	none
CC(C)c1ccc(-n2ccnc(NC(=O)c3ccccn3)c2=O)cc1	mHTT-CaM PPI inh 91
Cc1nccn1Cc1nc(-c2ccc(F)cc2)no1	none
CC(=O)N1CCc2[nH]c3ccc(C(=O)N4CCN(Cc5ccc(C)cc5)CC4)cc3c2C1	mHTT-CaM PPI inh 77.7
CN1c2ccc(F)cc2C(=O)NC12CCN(C(=O)c1ccc(F)cc1)CC2	none
